TDP-43 yeast inh – TDP-43 toxicity inhibition in yeast; TDP-43 expressing yeast growth rescue, BacTiter-Glo, 24 h; Potency, µM (series often up to 46.1 µM), hits mostly activators; actives 1.8% (n = 410,000); AID 652104; note: nearly all actives have a fitted effect of over 50% in size
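In this qHTS, compounds that restore growth of yeast expressing TDP-43 appear as activators. Cells (OD600=0.02, galactose medium, raffinose-pregrown) are incubated with compound 24 hr at 30 deg C and growth is quantified by BacTiter-Glo.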
Abeta yeast res – restores growth of yeast expressing A-beta42 peptide. actives 0.063% (n = 410,000). yeast expressing A-beta42, growth rescue, OD600, 48 h; response scale: 0% DMSO, 100% iron-clioquinol control. Potency, µM (top dose mostly 46.1 µM), usual class: activators. AID 1347071; note: nearly all actives have a fitted effect of over 55% in size
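Yeast growth medium received pinned compounds, then yeast cells expressing toxic A-beta were added; plates incubated at 30 C for 48 hr. Growth read as absorbance at 600 nm, normalized to DMSO and equimolar FeCl3 plus clioquinol controls.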
LDHA block – blocks human lactate dehydrogenase A. AID 1347041. actives 0.15% (n = 480,000). purified LDHA, NADH/diaphorase-resazurin fluorescence; hits give low values. P00338. activity change, % (values are at about 110 or 230 µM); in the data active = activity change below about -30%; inconclusive = mostly about -25% to -30%
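Enzyme activity of human lactate dehydrogenase 5 (2 nM; 0.06 mM NADH, 0.2 mM pyruvate, 5 min, RT) is measured via a resazurin/diaphorase fluorescence readout of residual NADH.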
PTHR1 ag – activates the human parathyroid hormone receptor PTHR1 | Q03431 | HEK293 GP2 PTHR1 cells, GloSensor cAMP luminescence, 1 h | actives 0.075% (n = 410,000) | Potency, µM (top dose mostly 115 µM), hits mostly activators | AID 743266; note: nearly all actives have a fitted effect of over 55% in size
Target sequence (Q03431 whole entry, looked up): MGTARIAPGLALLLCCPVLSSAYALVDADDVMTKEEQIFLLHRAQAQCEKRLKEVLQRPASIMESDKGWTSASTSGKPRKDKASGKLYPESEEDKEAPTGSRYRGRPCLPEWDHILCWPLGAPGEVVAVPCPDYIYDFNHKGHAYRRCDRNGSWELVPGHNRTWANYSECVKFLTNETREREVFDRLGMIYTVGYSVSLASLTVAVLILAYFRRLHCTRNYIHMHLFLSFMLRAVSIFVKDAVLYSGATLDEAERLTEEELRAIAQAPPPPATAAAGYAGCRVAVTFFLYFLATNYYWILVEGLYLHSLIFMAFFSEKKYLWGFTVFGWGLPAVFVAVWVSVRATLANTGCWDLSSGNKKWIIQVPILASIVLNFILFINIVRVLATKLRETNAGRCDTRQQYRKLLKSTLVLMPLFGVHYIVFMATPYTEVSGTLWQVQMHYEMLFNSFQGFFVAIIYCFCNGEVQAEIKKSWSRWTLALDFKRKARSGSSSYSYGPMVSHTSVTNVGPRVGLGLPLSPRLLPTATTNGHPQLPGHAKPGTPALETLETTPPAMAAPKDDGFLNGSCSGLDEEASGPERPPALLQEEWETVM
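HEK-293-derived GP2 cells expressing PTHR1 and a GloSensor cAMP reporter, 3,000/well, plated overnight, given luciferin plus IBMX (each 0.5 mM as added) for 1 h at 37 °C, then compound for 1 h at 37 °C. Luminescence was read after 15 min at room temperature.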
aSyn yeast inh – alpha-synuclein toxicity inhibition in yeast. Potency, µM (doses to about 46.1 µM), usual class: activators. AID 652106. Yeast expressing alpha-synuclein, growth rescue, BacTiter-Glo, 24 h. actives 0.14% (n = 370,000); note: nearly all actives have a fitted effect of over 65% in size
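Galactose-induced alpha-syn yeast (OD600=0.02, raffinose-pregrown) + pinned cpd, 24 hr, 30 deg C; growth by BacTiter-Glo luminescence. Growth restoration scores as activation.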
FUS yeast rescue – rescues growth of FUS-expressing yeast | S. cerevisiae FUS-expressing, growth rescue, OD600, 24 h | Potency, µM (titrated, usually from 76.6 µM), actives largely listed as activators | actives 0.24% (n = 390,000); note: nearly all actives have a fitted effect of over 55% in size
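S. cerevisiae expressing FUS from galactose induction served as the toxicity model. Growth after 24hr at 30C, read as absorbance at 600 nm, indicates suppression of toxicity; compounds dosed at several concentrations.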
Hits are given with their value; – = inactive; ? = inconclusive; · = not tested or not shown; [ ] = another dose, or the depositor's remark. This is a sample that favours compounds with a hit; in the whole collection about 1.9% have one here. Unless noted, calls come from the whole dose curve; as a rule, active = well fitted curve in the direction sought with a large enough effect; inconclusive = small, poorly fitted or top-dose-only effect, or another doubt; inactive = no such curve, though single readings can be large; an effect the other way counts as inactive or inconclusive.

SMILES	TDP-43 yeast inh	Abeta yeast res	LDHA block	PTHR1 ag	aSyn yeast inh	FUS yeast rescue
O=C1/C(=C/c2ccccc2O)SC(=S)N1Cc1cccnc1	12.6µM	–	–	–	–	–
COC(=O)CNC(=O)C12CC3CC(CC(C3)C1)C2	·	·	–	·	·	·
O=C1N[C@@H](Cc2c[nH]c3ccccc23)COC(=O)[C@H](Cc2ccc(F)cc2)C/C=C\C[C@@H]1CC(=O)N(CCO)Cc1ccccc1	–	–	–	–	–	28.2µM
C=CCC[C@H](Cc1ccc(F)cc1)C(=O)OC[C@@H](NC(=O)[C@@H](CC=C)CC(=O)N[C@@H](CO)Cc1ccccc1)C(C)(C)C	–	–	–	–	–	13µM
CCCC(=O)OCc1cc(=O)oc2cc(O)ccc12	·	·	–	·	·	·
COc1cc(Nc2nc(SCc3ccccc3Cl)nc3ccccc23)cc(OC)c1	20µM	–	–	–	·	?
Cc1ccc2oc(C(=O)NCc3ccc4c(c3)OCO4)c(C)c2c1	22µM	–	–	–	–	–
CCCc1nc2ccc(NC(C)=O)cc2c(=O)n1Cc1ccccc1Cl	20µM	–	–	–	–	–
CC[C@]12c3[nH]c4ccc(OC)cc4c3CCN1C(=O)C(CC(=O)NC/C=C(\C)CCC=C(C)C)C[C@@H]2C(=O)N1CCN(C(=O)C2CC2)CC1 (stereo not given in full)	–	–	–	–	–	?
CCC(Sc1nc2ccncc2[nH]1)C(=O)Nc1ccc(C)cc1 (stereo not given)	·	·	–	·	·	·
Cc1cccc(OCC(=O)Nc2ccc(Cl)c(-c3nc4ccccc4[nH]3)c2)c1	35.5µM	–	–	–	·	?
CC(=O)Nc1cc(-c2ccccc2F)cn2c(-c3ccccc3)cnc12	20µM	–	–	–	–	–
COc1ccc(C(=O)Oc2ccc(C(C)C)cc2)cc1Cl	·	·	–	·	·	·
O=C(NCCSc1ccc(Cl)cc1)c1ccco1	7.1µM	–	–	–	–	–
CCCCN1C(=O)C2(C(=C(O)c3ccc4c(c3)OCCO4)C(=O)C(=O)N2CCOC)c2ccccc21 (stereo not given)	·	·	–	·	·	·
COc1ccccc1-c1nc(C(=O)NCC2CCCO2)cc2c1[nH]c1ccccc12 (stereo not given)	20µM	–	–	–	–	?
CC(C)(c1ccccc1)c1ccc(OC(=O)C2CCS(=O)(=O)C2)cc1 (stereo not given)	·	·	–	·	·	·
N#Cc1ccc(OS(=O)(=O)c2ccc(-c3ccon3)s2)cc1	13µM	–	–	–	–	–
CCCCCn1nc(C(=O)OCC(=O)N2c3ccccc3NC(=O)C2(C)C)c2ccccc2c1=O	·	·	–	·	·	·
Cc1cc(C)c(NC(=O)CCn2cnc3c2c(=O)n(C)c(=O)n3C)c(C)c1	·	·	–	·	·	·
Cc1cccc(-c2cc3nc(-c4ccccc4)cc(N4CCC5(CC4)OCCO5)n3n2)c1	35.5µM	–[9.22 µM]	–	–	–	–
Clc1cccc(CNc2ccn3nc(-c4ccco4)cc3n2)c1	15.8µM	–	–	–	?	–
CCCCOc1cccc(C(=O)NC(=S)Nc2cccnc2)c1	25µM	–	–	–	–	·
CCNc1nc(N)c(C(=O)c2ccc(Cl)s2)s1	13µM	–	–	–	–	–
COc1ccc(/C=C2\C(=O)ON=C2c2ccccc2)cc1OC	?	–	-50	–	?	–
SMILES	TDP-43 yeast inh	Abeta yeast res	LDHA block	PTHR1 ag	aSyn yeast inh	FUS yeast rescue
Cc1cccc(/C(N)=N/OC(=O)Cc2cccc3ccccc23)c1	11µM	–	–	–	–	–
O=C(Nc1ccc(-n2nncc2-c2ccccc2)cc1)c1ccccc1	·	·	–	·	–	·
CCCCOc1ccc(NC(=O)Nc2nnc(C)s2)cc1	–	–	–	–	1.26µM	–
COC(=O)c1cccc(Nc2nc(-c3cccnc3)nc3ccccc23)c1	–	–	–	–	–	–
COc1ccc(-c2nnc(-c3cccnc3)o2)cc1	22.4µM	–	–	–	–	–
COc1ccc2c(c1)c1nc3ccccc3nc1n2CCn1c(=O)oc2ccccc21	–	–	–	0.398µM	–	–
N/C(=N\OC(=O)c1ccc(Cl)c([N+](=O)[O-])c1)c1ccccc1	12.6µM	–	–	–	–	–
COC(=O)c1ccc(C)c(NC(=O)c2cnccn2)c1	·	·	–	·	·	·
Cc1cccc(N(C)c2nc3ccccc3c3nnc(C)n23)c1	22.4µM	–	–	–	·	–

Compound activity (PubChem BioAssay)
